From PubChem
Only some compounds are listed: those with a hit (about 7.3% of all), similar ones and a draw of the others.
VACV Venus inh = qHTS for Stage-Specific Inhibitors of Vaccinia Orthopoxvirus: Venus Reporter Primary qHTS; Potency, µM (highest dose often 36.5 µM), usual class: inhibitors; AID 720580, 2013; hit rate 0.46% among 330,000; Vaccinia virus Venus reporter expression, fluorescence; calls by dose curve; tested in A549 cells; further: nearly all actives have a fitted effect of over 30% in size
HCMV antiviral = qHTS Assay for inhibitors of the human cytomegalovirus (HCMV). HFF cells, HCMV-luciferase reporter, 72 h; active compounds read low. activity change, negative = inhibition, % at 57.5 µM. hit rate 4.5% among 410,000. AID 1259415, 2018; in the data active means activity change below about -60%; inconclusive means no clear call, values can overlap the other calls; inactive means above about -39%
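Compounds were evaluated in HFFs infected with an HCMV luciferase reporter virus (MOI 1 PFU/cell). Luciferase in lysates collected 72 h post infection served as the replication measure.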
HCV inh = qHTS Assay for Inhibitors of Hepatitis C Virus (HCV) | Huh7.5.1 HCVcc-Cre infection, luciferase reporter, 44 h | Potency, µM (top dose mostly 41.8 µM), hits mostly inhibitors | hit rate 3.4% among 340,000 | AID 651820, 2012; active means well fitted inhibition curve with a large enough effect; inconclusive means small, poorly fitted or top-dose-only effect, or another doubt; inactive means no such curve, though single readings can be large or run the other way
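Compounds are dispensed onto cells plated 4 h earlier at 1,000 per well, with HCVcc-Cre virus (about 0.5 moi) added next. Following 44 h of culture, luminescent signal is measured for 15 sec after 15 min with substrate at room temperature.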
Vaccinia mCherry = qHTS for Stage-Specific Inhibitors of Vaccinia Orthopoxvirus: mCherry Reporter Primary qHTS | Vaccinia virus mCherry reporter infection, fluorescence | Potency, µM (top dose mostly 36.5 µM), hits mostly inhibitors | hit rate 0.63% among 310,000 | AID 720579, 2013; calls by dose curve; tested in A549 cells; further: nearly all actives have a fitted effect of over 35% in size
FMDV antiviral = High Throughput Screening for Foot and Mouth Disease Virus Antivirals. FMDV antiviral cell-based qHTS. hit rate 1.2% among 410,000. Potency, µM (top dose mostly 57.9 µM), actives largely listed as inhibitors; calls by dose curve; tested in HEK293T cells; further: read-out not given here; nearly all actives have a fitted effect of over 45% in size
Large screens that a line does not name were inactive.

CC1(C)COCN1S(=O)(=O)c1ccc(C(=O)Nc2nnc(-c3ccc(Cl)s3)o2)cc1	VACV Venus inh inconclusive, HCV inh 2µM, Vaccinia mCherry inconclusive, FMDV antiviral inconclusive (no result: HCMV antiviral)
CCc1nnc(NC(=O)C(c2ccccc2)c2ccccc2)s1	none
COc1ccc2cc(CCNC(=O)c3ccc(S(=O)(=O)N4CCCC4)cc3)c(=O)[nH]c2c1	none (no result: HCV inh)
CCN1CCN(c2c(S(=O)(=O)c3ccc(OC)cc3)cnc3cc(OC)c(OC)cc23)CC1	none (no result: HCV inh)
CC(C)c1cccc(-c2csc(C(O)c3ccc(F)cc3)n2)c1 (configuration not stated)	none (no result: HCV inh)
COc1ccc(-n2c(O)c(/C=C3\C=Nc4ccc(Br)cc43)c(=O)[nH]c2=O)cc1	FMDV antiviral 15.8µM
Cc1cc(C(=O)CSc2cccc[n+]2[O-])c(C)n1-c1ccc(OC(F)F)cc1	HCMV antiviral -72.6, HCV inh inconclusive (no result: VACV Venus inh, Vaccinia mCherry)
COC(=O)C[C@H](NC(=O)Cn1cc(C)c(=O)[nH]c1=O)C(=O)OC	none
CCOC(=O)c1[nH]c2ccc(F)cc2c1NC(=O)CN1CCN(C/C=C/c2ccccc2)CC1	VACV Venus inh inconclusive, HCV inh 10µM, FMDV antiviral 32µM (no result: Vaccinia mCherry)
CCSC1OC(C(COC(C)=O)OC(C)=O)C(OC(C)=O)C1NC(C)=S (configuration not stated)	none
O=C(NCc1cccc(Cl)c1)c1ccc2nc(N3CCOCC3)sc2c1	HCMV antiviral -79.7, HCV inh inconclusive
COc1ccc(NS(=O)(=O)c2ccc3nc(COc4ccc(C#N)cc4)[nH]c3c2)cc1	HCV inh 12.6µM
N#C/C(=C\c1ccccn1)c1ccccn1	VACV Venus inh inconclusive, HCMV antiviral -73.6, HCV inh inconclusive, Vaccinia mCherry 3.55µM
O=C(Nc1ccc(-c2nc3cccnc3s2)cc1)c1cccnc1Cl	HCV inh 6.31µM
COc1ccc(-c2oc3ncn4nc(-c5ccccc5OC)nc4c3c2-c2ccc(OC)cc2)cc1	none (no result: HCV inh)
O=C(Nc1ccc(-c2nc3cccnc3s2)cc1)c1ccc(Br)o1	HCMV antiviral -91.0, HCV inh 11.2µM
COC(=O)[C@@]12C[C@@H](CC(=O)N3CCCC3)C(=O)N(CCc3ccc(OC)c(OC)c3)C1=CCC(C)(C)C2	none (no result: HCV inh)
CCCCc1ccc(NC(=S)NCc2cccnc2)cc1	HCMV antiviral -77.0, HCV inh inconclusive
O=C1/C(=C/c2cccnc2)CC/C1=C\c1cccnc1	HCMV antiviral -99, FMDV antiviral 28µM
COCCNC(=O)c1cc(S(=O)(=O)N2CCC3(CC2)OCCO3)ccc1F	none (no result: HCV inh)
Cc1ccccc1OCC(O)Cn1c(=N)n(Cc2ccccc2)c2ccccc21 (configuration not stated)	VACV Venus inh 11µM, HCMV antiviral -74, HCV inh inconclusive, Vaccinia mCherry 10µM, FMDV antiviral inconclusive
COC(=O)C1=C(C)NC(C)=C(C(=O)OCC(C)C)C1c1ccccc1[N+](=O)[O-] (configuration not stated)	HCMV antiviral inconclusive, HCV inh 25µM, Vaccinia mCherry inconclusive, FMDV antiviral inconclusive
CCCCn1cnc2c(SCc3ccc([N+](=O)[O-])cc3)nc(N)nc21	VACV Venus inh inconclusive, HCV inh inconclusive, Vaccinia mCherry 3.98µM
CCOc1ccccc1-c1cncc(NC)n1	none (no result: HCV inh)
Cc1ccc2c(c1)S/C(=C\c1cccc[n+]1C)N2CCO	HCMV antiviral -97.5, HCV inh inconclusive, FMDV antiviral inconclusive (no result: VACV Venus inh, Vaccinia mCherry)
CCc1cccc(CC)c1NC(=O)COC(=O)c1cccc(S(=O)(=O)N2CCc3ccccc3C2)c1	none
Cc1nn(-c2ccccc2)c2c1cc1c(=O)[nH]c(=O)nc-1n2-c1cccc(C(F)(F)F)c1	none (no result: HCV inh)
Cc1ccc(C2=CC(=O)C[C@H](c3ccc4c(c3)OCO4)C2)cc1	none
O=C(Nc1cccnc1)c1ccc(S(=O)(=O)c2ccc(Cl)cc2)cc1	HCMV antiviral -86.1, HCV inh inconclusive, FMDV antiviral 28.2µM
COc1ccc(O)c(-c2nc(N)nc(N)n2)c1	VACV Venus inh inconclusive, Vaccinia mCherry inconclusive
C=C/C(C)=C/CC1C(=C)CCC2C(C)(C(=O)O)CCCC12C (configuration not stated)	none
COC(=O)C(Cc1c[nH]c2ccccc12)NC(=O)COc1ccc(Cl)cc1Cl (configuration not stated)	none (no result: HCV inh)
COC(=O)CCC(=O)OC1(C)C(=O)C=C2C=C(C3CC3)N(Cc3ccc(OC)cc3)C=C2C1=O (configuration not stated)	HCV inh 3.55µM
Cc1cccc(C(=O)NC(=S)Nc2c(C)n(C)n(-c3ccccc3)c2=O)c1	none
CC(=O)c1ccc(NC(=O)CCc2c(C)nc3c(c2C)c(=O)n(C)c(=O)n3C)cc1	none (no result: HCV inh)
COc1ccc(CNC(=O)CSc2nc(-c3ccc(OC)c(OC)c3)cc(C(F)(F)F)n2)cc1	none (no result: HCV inh)
Cc1ccc(NC(=O)c2ccccc2Cl)cc1-n1cnnn1	none
COc1ccc(CN2C(=O)C(CC(C)C)Nc3ncnc(N4CCN(c5ccccn5)CC4)c32)cc1 (configuration not stated)	VACV Venus inh inconclusive
O=C(CCc1cn(Cc2ccccc2Cl)c2ccccc12)NC1CCCCC1	HCMV antiviral -72.1 (no result: HCV inh)
CCOc1ccc(N(CC(=O)Nc2ccc(F)c(F)c2)S(=O)(=O)c2c(C)noc2C)cc1	HCMV antiviral -63
CCOc1ccc(/C(O)=C2/C(=O)C(=O)N(CC3CCCO3)C2c2cccs2)cc1 (configuration not stated)	none
COc1c2ccc(OCC/C(C)=C/C(=O)C=C(C)C)cc2nc2occc12	VACV Venus inh inconclusive, HCMV antiviral -101.1
CNC(=S)Nc1ccc(C23CC4CC(CC(C4)C2)C3)cc1	HCMV antiviral -98, HCV inh inconclusive
Cc1cccc(OCC(=O)Nc2ccncc2)c1C	HCMV antiviral -83.5, HCV inh inconclusive
O=C(C1CCCN(S(=O)(=O)c2ccc(Br)s2)C1)N1CCN(c2ccc(F)cc2)CC1 (configuration not stated)	HCMV antiviral inconclusive, Vaccinia mCherry inconclusive, FMDV antiviral inconclusive (no result: HCV inh)
Cc1ccccc1OCC(O)Cn1c2ccccc2c2ccccc21 (configuration not stated)	HCV inh 7.9µM (no result: FMDV antiviral)
O=C(CC(c1ccccc1)c1ccccc1O)N1CCCCC1 (configuration not stated)	HCMV antiviral -82 (no result: VACV Venus inh, Vaccinia mCherry)
C[C@H]1[C@H](c2ccccc2)Oc2cccc(NCCc3ccccc3)c2S(=O)(=O)N1Cc1ccc(F)cc1	none (no result: VACV Venus inh, HCV inh, Vaccinia mCherry, FMDV antiviral)
Cc1cc(C)c(C)c(S(=O)(=O)NCc2ccncc2)c1C	HCMV antiviral -68, HCV inh 7.1µM
O=C(CN1C(=O)c2ccccc2S1(=O)=O)c1ccccc1Cl	HCMV antiviral -86.3 (no result: VACV Venus inh, HCV inh, Vaccinia mCherry, FMDV antiviral)
CSc1ccccc1NC(=O)C1(C)CCN1C(=O)Cc1ccc(-c2ccccc2)cc1 (configuration not stated)	HCMV antiviral -62, FMDV antiviral inconclusive (no result: HCV inh)
C=CCn1c(-c2ccc(Cl)cc2)cnc1SC(C)C(N)=O (configuration not stated)	none (no result: VACV Venus inh, Vaccinia mCherry)
CCCC(=Nc1ccccc1OC)C1=C(O)CC(c2ccccc2)CC1=O (configuration not stated)	none
Cc1cc(NC(=O)COC(=O)c2cccc(O)c2)no1	HCMV antiviral -64.5
Cc1cc(C2=CC(=O)C[C@H](c3ccc(F)cc3)C2)ccc1F	HCMV antiviral -61.8 (no result: HCV inh)
CCC(=O)c1ccc(OCC(=O)NCCC2=CCCCC2)c(OC)c1	none (no result: VACV Venus inh, Vaccinia mCherry)
O=C(Nc1ccccc1N1CCOCC1)c1ccc(N2CCOCC2)c([N+](=O)[O-])c1	none
